According to PubChem BioAssay AID1851 (National Center for Advancing Translational Sciences (NCATS), 2009):
Among all 16,000 compounds or so, about 5,800 (36%) were called active. Another 23% or so got no clear call; they are omitted. This is one part of the list. A number with no mark means an inactive call. The call rests on the fitted dose curve; in most records, active means well fitted curve in the direction sought with a large enough effect; inconclusive means small, poorly fitted or top-dose-only effect, or effect the other way; inactive means no such curve, though single readings can be large or run the other way.
On the % scale 0 is the no-effect control and ±100 the full control effect.

What follows are molecules tested against Cytochrome P450 2C19 (Homo sapiens) (UniProt P33261) (assay: Cytochrome panel assay with activity outcomes). Conditions: recombinant CYP, pro-luciferin dealkylation, luminescence, p450-cyp2c19; series mostly up to 57.1 µM; activity, negative = inhibition: at the top concentration.
Cytochrome P450 2C19 (Homo sapiens), sequence (P33261 whole entry, looked up): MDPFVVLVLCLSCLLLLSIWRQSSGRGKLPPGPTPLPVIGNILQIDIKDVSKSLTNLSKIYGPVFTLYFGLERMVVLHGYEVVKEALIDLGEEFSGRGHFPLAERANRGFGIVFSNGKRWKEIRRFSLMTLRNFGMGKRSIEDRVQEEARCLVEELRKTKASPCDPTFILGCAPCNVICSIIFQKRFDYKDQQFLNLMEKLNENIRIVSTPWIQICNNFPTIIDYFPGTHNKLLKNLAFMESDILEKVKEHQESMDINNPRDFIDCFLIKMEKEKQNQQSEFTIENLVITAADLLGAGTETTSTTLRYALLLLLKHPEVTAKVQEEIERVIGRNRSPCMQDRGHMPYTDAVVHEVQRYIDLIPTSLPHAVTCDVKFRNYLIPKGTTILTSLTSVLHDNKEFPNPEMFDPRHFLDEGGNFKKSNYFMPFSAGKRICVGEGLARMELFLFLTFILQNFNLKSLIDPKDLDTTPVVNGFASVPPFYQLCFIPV
For `O=C(c1ccncc1)N1CCC2(CCCN(C(c3ccccc3)c3ccccc3)C2)CC1`, the AC50 was 10 µM (active).
For `COCCNC(=O)[C@H](C)[C@@H]1C[C@@]1(C)[C@@H](NC(=O)OCc1ccccc1)c1ccccc1`, the AC50 was 3.16 µM (active).
For `CCCC(=O)N1c2ccccc2C(N(C(C)=O)c2ccccc2)CC1C` (stereo not drawn), the AC50 was 15.8 µM (active).
For `O=C(Nc1cccc(NC(=O)c2ccccc2[N+](=O)[O-])n1)c1ccccc1[N+](=O)[O-]`, the AC50 was 8.91 µM (active).
For `Nc1ccc(CCNc2ncnc3c2ncn3[C@@H]2O[C@@H](CO)[C@H](O)[C@@H]2O)cc1`, the “activity, negative = inhibition” value was -1.06%.
With `CN1CCN(CCCNC(=O)C2CCN(c3nnc(-n4cccc4)s3)CC2)CC1` the “activity, negative = inhibition” value was -20.2%.
For `CCN(CC)C(=O)C1CCCN(c2ccc([N+](=O)[O-])cc2/C=N/NC(=O)c2ccc([N+](=O)[O-])cc2)C1` (stereo not drawn), the AC50 was 14.1 µM (active).
`Nc1nc2c(C(=O)NCc3cccs3)nnn2c2cccc(Cl)c12` was tested, and the “activity, negative = inhibition” value was 12.5% [at 11.4 µM].
With `c1ccc(N2CCN(CCCOc3ccc4c(c3)OCO4)CC2)cc1` the AC50 was 5.01 µM (active).
In the case of `CN(C)S(=O)(=O)c1ccc(NC(=O)COC(=O)c2ccccn2)cc1`, the “activity, negative = inhibition” value is reported as -16%.
`O=C(O)c1ccc(NS(=O)(=O)Cc2ccccc2)cc1` gave an activity, negative = inhibition of -9.9% [at 11.4 µM].
`Cn1cccc1C(=O)N1CCC2(CC1)CCN(C(c1ccccc1)c1ccccc1)CC2` was tested, and the “activity, negative = inhibition” value was -14.1%.
For `c1ccc2c(c1)c1ccccc1n2Cn1c2ccccc2c2ccccc21`, the AC50 was 0.398 µM (active).
In the case of `CNc1csc(C)c(C)c1=O`, the AC50 is reported as 28.2 µM (active).
With `Cc1cnc(CNc2nc(-c3cccnc3)nc3ccccc23)cn1` the “activity, negative = inhibition” value was -29.8%.
`COc1ccc(NC(=O)N2CC[C@@]3(CCCN(C(=O)c4ccc(OC)cc4)C3)C2)cc1` was tested, and the “activity, negative = inhibition” value was -13.8%.
With `O=c1oc(-c2ccco2)nc2c1cnn2-c1ccccc1` the AC50 was 7.08 µM (active).
`COc1cccc(Cn2c(=O)c(-c3cccc(C#N)c3)nc3cnc(N4CCN(C)CC4)nc32)c1` was tested, and the “activity, negative = inhibition” value was 20.9%.
With `CC(C)C(=O)Nc1ccc(Sc2ccc(F)cc2)cc1` the AC50 was 7.94 µM (active).
With `COc1ccccc1NC(=O)c1nc[nH]c1C(=O)Nc1ccccc1OC` the “activity, negative = inhibition” value was 8.16%.
In the case of `CCNc1ncc2nc(-c3ccc(OC)cc3)c(=O)n(Cc3cccc(OC)c3)c2n1`, the “activity, negative = inhibition” value is reported as -18.3%.
In the case of `COc1ccc(Cc2nnc(NC(=O)c3ccco3)s2)cc1`, the AC50 is reported as 14.1 µM (active).
`CCS(=O)(=O)N1CCC(C(=O)NCCN2CCN(Cc3ccccc3)CC2)CC1` was tested, and the “activity, negative = inhibition” value was -5.92%.
Work on `CO[C@@H]1COC(=O)[C@H]2CCCN2C(=O)[C@@H](C)COC(=O)C/C=C\[C@H]1C` yielded an activity, negative = inhibition of 91.7% [at 11.4 µM].
In the case of `CCOC(=O)c1c(C(C)(C)C)oc2ccc(O)cc12`, the AC50 is reported as 3.98 µM (active).
For `Cc1nc2c(C(=O)NCc3ccc4c(c3)OCO4)c[nH]n2c(=O)c1Cc1ccccc1F`, the AC50 was 14.1 µM (active).
With `Cc1ccc2oc(-c3cccc(NC(=S)NC(=O)/C=C/c4ccco4)c3)nc2c1` the AC50 was 6.31 µM (active).
Work on `COc1cc(N=C(N)N=C(N)N)c2ncccc2c1` yielded an activity, negative = inhibition of 36.7% [at 11.4 µM].
With `Cc1nonc1NC(=O)N1CCCC1` the AC50 was “inactive”.
In the case of `COCCNC(=O)c1cn(Cc2c(F)cccc2Cl)nn1`, the AC50 is reported as 14.1 µM (active).
In the case of `CC(C)(C)c1nc(SCC(=O)Nc2ccc(N3CCOCC3)cc2)c2ccccc2n1`, the AC50 is reported as 10 µM (active).
For `O=C(O)CC/C=C\C[C@@H]1CO[C@H](c2ccccc2Cl)O[C@@H]1c1ccccc1O`, the “activity, negative = inhibition” value was -44.4%.
With `CC(=O)[C@H]1CC[C@H]2[C@@H]3C=CC4=CC(=O)CC[C@@]4(C)[C@H]3CC[C@]12C` the AC50 was 1 µM (active).
`O=C(N/N=C/c1c[nH]c2ccc(Br)cc12)c1ccn(Cc2ccc(Cl)cc2)n1` was tested, and the AC50 was 3.55 µM (active).
With `O=C1C2Sc3[nH]c(=O)sc3C(c3ccccc3)C2C(=O)N1c1ccc(Cl)cc1` (stereo not drawn) the AC50 was 2.82 µM (active).
In the case of `CCC(c1nnnn1CCOC)N1CCN(C(=O)c2ccco2)CC1` (stereo not drawn), the AC50 is reported as 3.98 µM (active).
`CCNc1ncc2nc(CCc3ccccc3)c(=O)n(CCOC)c2n1` was tested, and the AC50 was 10 µM (active).
For `O=C(CSc1n[nH]c(-c2ccccc2O)n1)N1CCCc2ccccc21`, the AC50 was 2.51 µM (active).
Work on `O=C(O)[C@H]1[C@H](C(=O)O)[C@H](C(=O)O)C[C@@H]1C(=O)O` yielded an activity, negative = inhibition of 24.8% [at 11.4 µM].
Work on `OCCN1CCN(CC/C=C2\c3ccccc3Sc3ccc(C(F)(F)F)cc32)CC1` yielded an activity, negative = inhibition of -2.39% [at 25.6 µM].
In the case of `O=C1C=C(c2cccs2)CC(c2cccs2)C1n1cnc([N+](=O)[O-])c1` (stereo not drawn), the AC50 is reported as 10 µM (active).
For `O=C(NCCCn1ccnc1)c1ccc(Br)c(S(=O)(=O)N2CCOCC2)c1`, the AC50 was 17.8 µM (active).
`CSc1nc(Oc2ccc(=O)[nH]n2)nc(N(C)C)n1` was tested, and the “activity, negative = inhibition” value was -10.6%.
For `c1ccc(-c2nnn(CCN3CCCCC3)n2)cc1`, the AC50 was 1.26 µM (active).
With `CCS(=O)(=O)N1CCC(C(=O)NCc2ccco2)CC1` the “activity, negative = inhibition” value was -10.1%.
`Cc1cc([N+](=O)[O-])nn1CC(=O)NNC(=S)Nc1ccc(F)cc1` was tested, and the “activity, negative = inhibition” value was -23.1%.
For `CC(C)n1nnnc1-c1cc(Cl)cc(Cl)c1`, the AC50 was 7.94 µM (active).
`O=C(c1ccco1)N1CCC2(CCN(Cc3nccs3)CC2)CC1` was tested, and the “activity, negative = inhibition” value was -1.61%.
`Cc1ccc(S(=O)(=O)N[C@H](C(=O)Oc2ccc3c(C(F)(F)F)cc(=O)oc3c2)c2ccccc2)cc1` was tested, and the AC50 was 20 µM (active).
With `COc1cc(N)c(Cl)cc1C(=O)OCCCN1CCCCC1` the “activity, negative = inhibition” value was -22.8%.
With `O=C(NCC1CCCO1)c1onc(CSc2ccccc2F)c1C(=O)O` (stereo not drawn) the “activity, negative = inhibition” value was 37.7%.
For `COc1ccc2[nH]cc(CCNc3cc(-c4ccoc4)ncn3)c2c1`, the AC50 was 5.01 µM (active).
With `Cc1cnc(CNc2ncncc2-c2ccccc2C)cn1` the AC50 was 7.94 µM (active).
With `ClC(Cl)(Cl)C(N1CCN(c2ccccc2)CC1)N1CCN(c2ccccc2)CC1` the activity, negative = inhibition was 21% [at 11.4 µM].
For `COc1ccccc1CN1CCC2(CC1)CCN(C(=O)c1ccco1)CC2`, the “activity, negative = inhibition” value was -17.8%.
`COc1ccccc1NC(=O)c1cnc2n(c1=O)CCS2` was tested, and the “activity, negative = inhibition” value was -4.96%.
In the case of `COCCNc1nc(-c2ccccc2CN(C)C)nc2ccccc12`, the “activity, negative = inhibition” value is reported as 39.7%.
`Nc1ccccc1Oc1ncc(C(F)(F)F)cc1Cl` was tested, and the AC50 was 7.94 µM (active).
For `COc1ccccc1N1CCN(C[C@@H]2CN3C(=O)N(C)c4ccccc4C3=N2)CC1`, the “activity, negative = inhibition” value was -22.8%.
For `Cc1noc(N)c1C(=O)Nc1ccc(F)cc1`, the “activity, negative = inhibition” value was -25.6%.
In the case of `CCN(CC)S(=O)(=O)c1ccc(OC)c(NC(=O)CSc2ccccc2)c1`, the AC50 is reported as 11.2 µM (active).
For `c1ccc(-c2ccc(N3CCCC4(CCNCC4)C3)cc2)cc1`, the AC50 was 15.8 µM (active).
In the case of `C[C@@H]1Cc2ccccc2N1NC(=O)c1ccc(Cl)c(S(N)=O)c1` (stereo partly drawn), the activity, negative = inhibition is reported as -36.6% [at 25.6 µM].
With `COc1cc(C(=O)NCc2cccc3ccccc23)cc(Cl)c1OC` the AC50 was 3.16 µM (active).
`Cc1nn(-c2ccccc2)c2c1C(c1ccc(O)c(O)c1)N1C(=N2)C(Nc2ccccc2)=Nc2ccccc21` (stereo not drawn) was tested, and the AC50 was 3.16 µM (active).
In the case of `COc1cc(C(=O)OCC(=O)Nc2cc(C)on2)cc(OC)c1OC`, the “activity, negative = inhibition” value is reported as -28.1%.
For `COc1ccc(O)c(/C=N/NC(=O)c2ccc(OCc3cccc(Br)c3)cc2)c1`, the “activity, negative = inhibition” value was -4.51%.
With `CC(=O)NCCNc1ncnc2ccc(-c3ccc4c(c3)OCO4)cc12` the AC50 was 6.31 µM (active).
